Shn3 inh set2 – reduction of Shn3 3'UTR firefly luciferase signal, primary screen, Schnurri-3 inhibitor project, cell-based, Clone20 osteoblasts, set 2; Clone20 osteoblast Shn3 3'UTR firefly luciferase, 24 h; inhibition, % at 12.5 µM; hit rate 0.52% among 360,000;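 active = mean inhibition of at least 75% with every replicate also reaching 75%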;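 note: 0% = median of neutral control wells and 100% = pilot-screen positive control compound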
LMP1 NFkB inh – EBV LMP1-driven NF-kappaB luciferase reporter inhibitors, primary screen, cell-based, luminescence, single point. LMP1-induced NF-kappaB luciferase reporter cells. inhibition, % at 12.5 µM. hit rate 0.69% among 350,000; in the data active = inhibition above about 41%;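 note: 0% = neutral control wells and 100% = reference inhibitor control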
TROY signal inh – inhibitors of TROY-driven NF-kB signaling, primary screen, Q293 LMP1-TROYcd cells, NF-kB luciferase, uHTS; Q293 LMP1-TROYcd NF-kB luciferase reporter, 4 h; inhibition, % at 10 µM; hit rate 0.98% among 360,000;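 active = compounds whose plate-normalised and pattern-corrected inhibition of the luciferase reporter signal at the single screening dose is 50% or more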
TWEAK Fn14 block – inhibitors of TWEAK-Fn14 signaling, primary screen, luciferase reporter cells, uHTS; TWEAK-stimulated Fn14 reporter cells, luciferase luminescence, 8 h; inhibition, % at 10 µM; hit rate 2% among 360,000; AID 1159606, 2016; in the data active = inhibition above about 50%
HIF-2a inh – HIF-2a reporter inhibitors, primary screen, luminescence, 786-0 RCC cells | 786-0 RCC cells HIF-2a reporter, luciferase luminescence, overnight | inhibition, % at 18.8 µM | hit rate 0.72% among 360,000;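 active = inhibition of the luminescence signal of 40% or more relative to plate controls, in a single-dose primary screen at 18.75 µM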
TRPM1 prom inh – inhibitors of MITF-dependent TRPM1 promoter reporter, primary screen, cell-based, SK-MEL-5, single point, luciferase; SK-MEL-5 TRPM1 promoter luciferase, 24 h; inhibition, % at 12.5 µM; hit rate 0.83% among 330,000; AID 488899, 2010;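 active = mean inhibition across replicates of 60% or more, whatever share of single replicates reaches that level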
* = called active by the depositor; ? = inconclusive; . = no result shown. Sampled rows, rich in hits. Any-hit rate of the full collection: about 3.4%.

SMILES	Shn3 inh set2	LMP1 NFkB inh	TROY signal inh	TWEAK Fn14 block	HIF-2a inh	TRPM1 prom inh
Nc1nc2ccccc2n1C(=O)c1ccccc1	9	?	35	78*	-14	1
CC1=NC(=O)C(N=Nc2cccc(C(=O)O)c2)N1c1ccccc1 (stereo not drawn)	-7	37	-65	49	54*	81*
Cc1cc(-c2ccc(S(=O)(=O)N3CCN(c4ccccc4F)CC3)s2)on1	41	7	16	26	9	-3
COC(=O)/C(=C\c1ccc(O)cc1)c1nc2ccccc2[nH]1	-63	1	-24	-3	-105	-1
CC1CCCCN1C(=S)Nc1ccc(S(=O)(=O)N2CCCCC2)cc1 (stereo not drawn)	3	-1	-18	14	13	.
CC(=O)Oc1ccc(C(=O)Nc2ccc(S(=O)(=O)NCC3CCCO3)cc2)cc1 (stereo not drawn)	9	-3	51*	42	26	9
CC(C)Oc1cc(F)ccc1-c1cc(C(=O)NCCCn2ccnc2)[nH]n1	-6	.	-4	14	12	.
COc1cccc(CN2C(=O)C(C)N(C(=O)c3ccccc3)c3ccccc32)c1 (stereo not drawn)	28	13	25	46	26	12
Oc1ccc(C2C[C@H]3CC[C@@H]2C3)cc1O (stereo partly drawn)	54	-8	-6	39	55*	-17
CCCCC(NC(=O)Cc1c(C)c2cc3c4c(oc3c(C)c2oc1=O)CCCC4)C(=O)O (stereo not drawn)	-2	-3	17	-2	17	1
O=C1c2cccc3cccc(c23)C(=O)N1Cc1cccnc1	6	3	-24	-18	15	-8
Cc1ccc(NC(=O)Cc2ccc(Cl)cc2)cc1S(=O)(=O)N1CCCCCC1	38	3	31	49	16	19
CN1C(=O)CSc2ccc(NC(=O)N3CCN(c4ccccn4)CC3)cc21	23	-10	13	33	8	15
COc1ccc(NC(=O)NCCN2CCc3ccccc3C2)cc1	-24	82*	-21	-13	-13	-4
CC(=O)c1c(C)oc2ccc(NS(=O)(=O)c3ccc(F)cc3C)cc12	73	10	33	56*	15	6
O=C1C(Cl)=C(N2CCCCC2)C(=O)C(Cl)=C1c1cnc(N2CCCCC2)s1	8	18	34	51*	45*	101*
Cc1ccc(S(=O)(=O)N2[C@H](C(C)C)[C@H]3[C@H]4C(=O)N(c5ccccc5)C(=O)[C@H]4CC(=O)[C@H]3[C@@H]2c2ccccc2)cc1	1	.	7	8	10	.
COc1ccc(/C(CC2OC(=O)c3ccccc32)=N\NC(N)=O)cc1 (stereo not drawn)	-36	65*	-16	2	5	4
O=C(N/N=C/c1c(Cl)cccc1Cl)c1n[nH]c2c1CCCC2	-73	-13	-50	2	-196	-46
O=C(Nc1ccc(CN2CCOCC2)cc1)c1ccc(-c2cccc(Cl)c2)o1	-7	13	45	57*	-49	3
Cc1ccc2nc(N/N=C\c3ccc([N+](=O)[O-])o3)nc(-c3ccccc3)c2c1	-5	13	-5	67*	-44	34
COC(=O)NC(=C(Cl)Cl)S(=O)(=O)c1ccccc1	22	-137	0	69*	-15	31
COc1ccccc1N(C)S(=O)(=O)c1ccc(C(=O)Nc2ccc3nc(C)sc3c2)cc1	28	29	50*	50	12	21
COc1ccc(NS(=O)(=O)c2ccc(C(=O)N3CCC(C)CC3)cc2)cc1	45	19	11	-4	-2	21
COc1ccc(CC(=O)O/N=C(\N)c2ccccn2)cc1	-24	-8	-18	9	-146	-48
O=C(OCCN1CCCCC1)c1ccccc1Cl	6	-2	-39	-14	5	-5
CCOC(=O)[C@]12CCC=C1N(Cc1ccco1)C(=O)[C@H](CC(=O)NCc1cccs1)C2	.	.	-5	-2	-8	.
CCOc1ccc2c(c1)C(C)=CC(C)(C)N2S(=O)(=O)c1ccc(C)cc1	79	21	14	35	39	75*
